This is an account of results in PubChem BioAssay AID1117361 (Southern Research Institute, 2015).

Structures are written as SMILES. The campaign covered roughly 3,600 compounds. About 900 (25%) were called active. Only a sample is shown. Entries with a potency or affinity are not part of this list. Unmarked numbers belong to inactive results. How the calls were made is not given here.

The target of the test is Protein Tat (Human immunodeficiency virus type 1 group M subtype B (isolate HXB2)) (UniProt P04608). As to the kind of experiment: inhibitors of Tat binding to TAR RNA, dose response, counter-screen for Vif-APOBEC3G degradation inhibitor project, biochemical, fluorescence polarization, FAM-labeled TAR RNA (AID 1117361). Conditions: outcome: dose series up to 100 µM unless noted; series mostly up to 100 µM; inhibition: at the top concentration. In general terms: A counterscreen serves to expose hits that act by an unwanted route or on another target.
What is called inhibition is the drop in the measured response relative to a control, in per cent. `CCOCCCNC(=O)C1CCN(S(=O)(=O)CC)CC1`: the “inhibition” value is 3.67%.

As for `CCOC(=O)C(C)N1C(=O)S/C(=C\c2ccc(-c3ccccc3C(=O)O)o2)C1=O` (centres undefined), the “inhibition” value is 28.4%.

For `COc1cc(C(=O)Nc2cccc(-c3nc4ncccc4o3)c2C)cc(OC)c1OC`, the “inhibition” value was 4.73%.

`CCC1(C(N)=O)CC2C=CC1C2` (centres undefined): the outcome was inactive.

Take `CCOC(=O)C(C)Sc1nnc2n1C(C)(C)Cc1ccccc1-2` (centres undefined): the “inhibition” value was 0.68%.

In the case of `O=S1(=O)CCC(N2CCOCC2)C1` (centres undefined), the “inhibition” value is 2.7%.

As for `CCOC(=O)/C=C1\SC(C)C(=O)N1CC(=O)N(CCC#N)c1ccccc1` (centres undefined), the molecule was called inactive.

On to `COc1ccc(OC)c(-n2cnnn2)c1`, for which the “inhibition” value was 7.43%.

For the molecule `COc1ccc(C2=NO[C@@H]3C(=O)N(c4ccc(C)cc4C)C(=O)[C@H]23)cc1OC`, the “inhibition” value was 12.3%.

`CC(C)(C)NC(=O)C1N(c2cccnc2)C(=O)C2C(C(=O)Nc3ccccc3F)C3(C)C=CC21O3` (centres undefined): the “inhibition” value is 16.2%.

Consider `COc1ccc(OC)c(NC(=O)CSc2nnc(C)n2Cc2ccccc2)c1`, for which the call was inactive.

For the molecule `O=C(NCCN1CCOCC1)c1cc(-c2ccc(Br)cc2)on1`, the “inhibition” value was 0.68%.

With `Cc1cc(SCC(=O)NCCCN2CCCC2=O)nc2ccccc12`, the call was inactive.

Consider `CCc1nc(SCC(=O)Nc2ccc(C(=O)O)cc2)n[nH]1`, for which the “inhibition” value was 0.68%.

Turning to `S=c1[nH]nc(COc2ccc(Cl)cc2)o1`, the “inhibition” value is 12.4%.

On to `O=C(NNc1cc(Cl)cc(Cl)c1)c1c(F)cccc1Cl`, for which the call was inactive.

For the molecule `S=c1nc(-c2ccc(Br)cc2)oc2c1CCCC2`, the “inhibition” value was 13%.

On to `CCOC(=O)N1CCN(CC(=O)c2ccc3c(c2)CCN3C(C)=O)CC1`, for which the “inhibition” value is 10.1%.

For the molecule `Cc1ccc(Cc2cnc(NC(=O)/C(C#N)=C/c3ccc(-c4ccc([N+](=O)[O-])cc4)o3)s2)cc1`, the “inhibition” value was 10.8%.

Take `CC(OC(=O)c1ccc([N+](=O)[O-])o1)C(=O)NC1CCCCC1C` (centres undefined): the “inhibition” value was 7.42%.

For `COc1cc(O)oc1C=Nc1ccccc1`, the “inhibition” value was 8.78%.

Regarding `CCOc1ccccc1C1CC(=O)NC(SCC)=C1C#N` (centres undefined), the “inhibition” value was 10.8%.

With `O=S(=O)(Nc1ccc(Cc2ccncc2)cc1)c1ccc(Br)cc1`, the molecule was classed as inactive.

For the molecule `COc1ccc(N(CC(=O)NCCC2=CCCCC2)S(=O)(=O)c2ccccc2)cc1`, the “inhibition” value was 11.6%.

Take `O=C1CC(c2ccco2)CC(O)=C1C=NCC1CCNCC1` (centres undefined): the molecule was classed as inactive.

Consider `CCCN(CC(=O)Nc1ccccc1C)C(=O)COC(=O)c1cnc(C)cn1`, for which the call was inactive.

As to `CC(C)(C)NC(=O)CSc1nnc(-c2ccncc2)n1Cc1ccccc1`, the “inhibition” value was 6.76%.

In the case of `CCOC(=O)Cn1c(=O)oc2cc(S(=O)(=O)NC3CCCc4ccccc43)ccc21` (centres undefined), the molecule was called inactive.

In the case of `CCn1c(SC(C)C(=O)NC2CCCc3ccccc32)nnc1-c1cccs1` (centres undefined), the “inhibition” value was 3.38%.

In the case of `c1ccc2c(c1)ccc1nnc(SCc3ccc4c(c3)OCO4)n12`, the “inhibition” value was 12.2%.

As to `CCC(c1ccc(O)c(O)c1)C(CC)c1ccc(O)c(O)c1` (centres undefined), the “inhibition” value is 3.01%.

`CSc1ccc(CN(C)CC(=O)NC(=O)NCCC2=CCCCC2)cc1`: the molecule was called inactive.

Regarding `COc1cc(/C=N/N=C(N)N)ccc1OCc1ccc(Cl)cc1`, the result was inactive.

For `CSc1cccc(-n2cc(-c3ccc4c(c3)OCO4)[nH]c2=O)c1`, the “inhibition” value is 3.41%.

With `CSCC[C@@H](Nc1nc(-c2ccccc2)nc2c1oc1ccccc12)C(=O)O`, the “inhibition” value was 4.09%.

Take `CN1CCN(C(=O)C2CCN(S(=O)(=O)c3cnc[nH]3)CC2)CC1`: the “inhibition” value is 8.19%.

On to `COCCCNC(=O)c1cc(OC)c(OC)c(OC)c1`, for which the call was inactive.

Regarding `C/C=C/c1ccc(OCC(=O)N2CCc3cc(OC)c(OC)cc3C2)c(OC)c1`, the “inhibition” value is 1.65%.

Consider `Cc1nn(-c2ccccc2)cc1/C=N/O`, for which the “inhibition” value was 12.2%.

For `CCCc1nc(SCC(=O)N2CCCc3ccccc32)c2c(=O)n(C)c(=O)n(C)c2n1`, the outcome was inactive.

As to `O=C(NC(Cc1ccccc1)c1nc2ccccc2[nH]1)c1cccc([N+](=O)[O-])c1` (centres undefined), the outcome was inactive.

With `CCOC(=O)C1=C(C)NC(C)=C(C(=O)OCC)C1c1cn(-c2ccccc2)nc1-c1ccco1`, the “inhibition” value was 25%.

As to `CCOC(=O)C1=C(C)N=c2s/c(=C/c3ccco3)c(=O)n2C1c1cccc(OC)c1` (centres undefined), the “inhibition” value was 1.65%.

In the case of `O=C(CN1c2ccccc2Sc2ccccc21)NNC(=S)Nc1ccc(Cl)cc1Cl`, the “inhibition” value was 1.35%.

As for `CCCn1nc(NC(=O)c2cccs2)c2cc3ccccc3nc21`, the “inhibition” value was 16.2%.

Regarding `CC1=C(SCc2ccccc2)C(=O)c2ccccc2C1=O`, the molecule was called inactive.

Consider `CCCCNC(=O)c1onc(CSc2ccc(C(C)C)cc2)c1C(=O)O`, for which the “inhibition” value was 0.68%.

Take `COc1ccc(CCN(C)C(=O)COC(=O)/C=C/c2ccc(C)o2)cc1OC`: the “inhibition” value was 8.35%.

As for `Cn1nc(C(F)(F)F)c(C#N)c1N1CCN(c2ccc(F)cc2)CC1`, the “inhibition” value is 6.08%.

On to `Cn1cc(/C=C/C(=O)N2CCCC(C(=O)c3cccc(C(F)(F)F)c3)C2)cn1` (centres undefined), for which the “inhibition” value was 6.6%.

Turning to `CCOC(=O)C1Nc2ccc(Br)cc2C2C=CCC12` (centres undefined), the “inhibition” value was 5.68%.

For `CC(C)Cc1nc2oc3c(NCC(C)O)ncnc3c2c2c1CCCC2` (centres undefined), the molecule was called inactive.

In the case of `O=C(NC1CCCCC1)C(c1ccc(F)cc1)N(C(=O)Cc1ccsc1)c1ccc(F)cc1` (centres undefined), the “inhibition” value was 0.68%.

Consider `O=C1C(O)CC2c3ccccc3CC3(CCCC3)N12` (centres undefined), for which the “inhibition” value was 16.2%.
